GAA inh – qHTS Assay for Inhibitors of Human alpha-Glucosidase as a Potential Chaperone Treatment of Pompe Disease; purified human GAA, 4-MU-alpha-glucoside fluorescence; Potency, µM (top dose mostly 76.9 µM), inactives show at the highest dose activity change, negative = inhibition, usual class: inhibitors; hit rate 0.005% among 200,000;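 also: potency is read from the fitted curve at half-maximal effect; plate controls were uninhibited enzyme wells for no effect and no-enzyme background for full effect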
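Enzyme (4 nM final) mixed with compound (up to 77 uM), then 4-MU-alpha-D-pyranoside (400 uM final) added; 20 min at room temperature, pH 5.0. Reaction stopped at pH 10, fluorescence read, AC50 derived by Hill fit.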
GAA spleen mod – qHTS Assay for Inhibitors and Activators of Human alpha-Glucosidase From Spleen Homogenate; human spleen homogenate, 4-MU-alpha-glucoside fluorescence; Potency, µM (series often up to 79.9 µM), inactives show top-dose activity change, negative = inhibition, hits mostly inhibitors; hit rate 0.006% among 240,000; Lysosomal alpha-glucosidase (Homo sapiens), P10253;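 also: potency is read from the fitted curve at half-maximal effect; 0% = enzyme with vehicle and -100% = no enzyme basal signal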
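Compounds were titrated against alpha-glucosidase in spleen homogenate at pH 5.0, with 1 mM 4-methylumbelliferyl substrate for 40 min at 37 C. Reactions were quenched with pH 10 NaOH/glycine and fluorescence measured.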
GLA inh pH 4.5 – qHTS Assay for Inhibitors of Human alpha-Galactosidase at pH 4.5. Alpha-galactosidase A (Homo sapiens), P06280. purified enzyme, 4-MU-alpha-Gal fluorescence, pH 4.5. activity change, negative = inhibition, % at 105 µM. 230,000 tested, under 10 active;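 also: 0% = full activity with enzyme and -100% = basal without enzyme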
Target sequence (P06280 whole entry, looked up): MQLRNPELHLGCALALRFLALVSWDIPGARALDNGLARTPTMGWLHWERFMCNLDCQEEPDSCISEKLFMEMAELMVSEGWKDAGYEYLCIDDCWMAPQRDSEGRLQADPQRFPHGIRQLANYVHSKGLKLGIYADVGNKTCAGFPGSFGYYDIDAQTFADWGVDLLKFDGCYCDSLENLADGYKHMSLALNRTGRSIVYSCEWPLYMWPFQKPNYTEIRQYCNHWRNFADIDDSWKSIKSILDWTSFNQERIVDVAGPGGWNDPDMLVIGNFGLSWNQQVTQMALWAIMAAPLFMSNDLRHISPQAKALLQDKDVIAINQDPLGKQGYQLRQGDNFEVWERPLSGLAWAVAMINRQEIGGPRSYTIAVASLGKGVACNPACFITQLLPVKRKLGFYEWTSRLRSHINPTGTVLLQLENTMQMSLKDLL
N370S GC mod – qHTS Assay for Inhibitors and Activators of N370S glucocerebrosidase as a Potential Chaperone Treatment of Gaucher Disease | N370S GC spleen homogenate, 4MU-glucoside fluorescence | hit rate 0.092% among 330,000 | Lysosomal acid glucosylceramidase (Homo sapiens), P04062 | Potency, µM (series often up to 59.4 µM), inactives show top-dose activity change, negative = inhibition, actives largely listed as inhibitors;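 also: potency is read from the fitted curve at half-maximal effect; 0% = full enzyme activity and -100% = no enzyme basal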
GAA glycogen – qHTS Assay for Inhibitors and Activators of Human alpha-Glucosidase Cleavage of Glycogen | hit rate 0.38% among 300,000 | Lysosomal alpha-glucosidase (Homo sapiens), P10253 | recombinant GAA, glycogen substrate, Amplex Red glucose oxidase fluorescence | Potency, µM (series often up to 76.4 µM), inactives show at the top dose activity change, negative = inhibition, actives largely listed as inhibitors;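 also: potency is read from the fitted curve at half-maximal effect; 0% = full enzyme reaction and -100% = no-enzyme basal signal; the screen sought inhibitors and activators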
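Natural-substrate format: glycogen cleavage by 4 nM human enzyme, glucose read by Amplex Red coupling (Ex 573, Em 610 nm). Normalized to enzyme and no-enzyme controls.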
aGal spleen mod – qHTS Assay for Inhibitors and Activators of Human alpha-Galactosidase From Spleen Homogenate | Alpha-galactosidase A (Homo sapiens), P06280 | hit rate 0.008% among 240,000 | Potency, µM (highest dose often 80 µM), without a hit: at the highest dose activity change, negative = inhibition, hits mostly inhibitors | human spleen homogenate, 4MU-alpha-Gal fluorescence, 40 min | AID 2107, 2009;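 also: potency is read from the fitted curve at half-maximal effect; 0% = enzyme with vehicle and -100% = no enzyme basal signal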
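qHTS titration in buffer at pH 5.0. Alpha-galactosidase activity in spleen homogenate was measured via 4-methylumbelliferone release from 1 mM fluorogenic substrate after 40 min at 37C and a pH 10 stop. AC50 came from Hill fits of control-normalized data.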
* = called active by the depositor; [ ] = dose if it differs, or a comment. An excerpt weighted towards active compounds, which were near 0.43% of everything screened. Calls follow the shape of the dose curve; as a rule, active = well fitted curve in the direction sought with a large enough effect; inconclusive = small, poorly fitted or top-dose-only effect, or another doubt; inactive = no such curve, though single readings can be large; an effect the other way counts as inactive or inconclusive.

CN(C)NC(=O)c1ccsc1NC(=O)c1ccc(S(=O)(=O)N(C)C)cc1 was read as GAA spleen mod -2.9%, GLA inh pH 4.5 3.0, N370S GC mod -7.4%, GAA glycogen 5.62µM* and aGal spleen mod -1.8%.
`CCCCN(CC)CCCNC(=O)Nc1sc2nc3n(c(=O)c2c1C)CCC(C)CC3` (configuration not stated) gave GAA glycogen 10µM*.
Screening O=C(c1ccc2c(c1)OCO2)N(c1ccc(Br)cc1)C1C=CS(=O)(=O)C1 (configuration not stated) returned N370S GC mod -6.2% and GAA glycogen -1.2%[76.3 µM].
For O=Cc1c(NCc2ccco2)nc2ccccn2c1=O the results were GAA inh -0.6%, GAA spleen mod 3.6%, GLA inh pH 4.5 -9.0, N370S GC mod -10.6%, GAA glycogen -4.7% and aGal spleen mod -0.2%.
Cc1cc(-c2ccccc2)nc2[nH]n(-c3ccccc3)c(=O)c12 was read as GAA inh -0.3%, GAA spleen mod -2.0%, GLA inh pH 4.5 4.2, N370S GC mod -3.7%, GAA glycogen 35.5µM* and aGal spleen mod 0.5%.
`O=C(NCCCCc1ccccc1)C12CN(Cc3ccccc3)CC1C(c1cccc([N+](=O)[O-])c1)=NO2` (configuration not stated) gave GAA inh -2.5%, GAA spleen mod -8.4%, GLA inh pH 4.5 -11.6, N370S GC mod -7.4%, GAA glycogen -9.8% and aGal spleen mod -8.0%.
COCCNc1nc(-c2ccccc2Cl)nc2ccccc12 was read as GAA spleen mod -4.8%, N370S GC mod 7.94µM* and aGal spleen mod -7.1%.
COc1ccc(C(=O)CCNc2ccc(F)cc2)cc1 was read as GAA spleen mod -4.1%, GLA inh pH 4.5 5.6, N370S GC mod -3.5%, GAA glycogen -5.4% and aGal spleen mod -6.7%.
Screening O=C(COC(=O)C1CC(=O)N(Cc2ccccc2)C1)Nc1ccccc1F (configuration not stated) returned GAA inh 6.2%, GAA spleen mod 0.8%, GLA inh pH 4.5 7.7, N370S GC mod -1.9%, GAA glycogen 6.5% and aGal spleen mod 3.7%.
Screening O=C1OCC(CO)(CO)N=C1NNc1ccc(Cl)c(Cl)c1 returned GAA inh -5.3%, GAA spleen mod 4.3%, GLA inh pH 4.5 3.2, N370S GC mod -4.7%, GAA glycogen 35.5µM* and aGal spleen mod -10.5%.
`O=C(CC(c1ccccc1)c1cc(Br)ccc1O)NCCN1CCOCC1` (configuration not stated) gave GAA inh -0.2%, GAA spleen mod -26.5%, GLA inh pH 4.5 4.6, N370S GC mod 6.3%, GAA glycogen 28.4% and aGal spleen mod 39.8µM*.
Screening COc1cccc(/C=N/Nc2ccc(S(=O)(=O)O)cc2)c1O returned GAA inh 5.1%, GAA spleen mod 1.3%, GLA inh pH 4.5 6.4, N370S GC mod -3.9%, GAA glycogen 7.88µM* and aGal spleen mod -3.0%.
O=C(CCC(=O)N1CCSc2ccccc21)Nc1cccc(F)c1 was read as N370S GC mod -11.6% and GAA glycogen -9.7%[76.3 µM].
For CC(C)C(=O)c1ccc(O)c(O)c1 the results were GAA spleen mod 0.9%, GLA inh pH 4.5 -6.9, N370S GC mod -0.8%, GAA glycogen 7.08µM* and aGal spleen mod -6.6%.
For COc1ccccc1NC(=O)Cn1ncc2c1-c1ccccc1OC2 the results were GAA inh 3.1%, GAA spleen mod -11.0%, GLA inh pH 4.5 -0.3, N370S GC mod -1.2%, GAA glycogen -10.8% and aGal spleen mod -1.2%.
`Oc1ccc(/C=N/Nc2ccc(Cl)nn2)cc1O` gave N370S GC mod -7.0% and GAA glycogen 6.26µM*.
Screening COc1ccc(Cn2nnc3c(C)n[nH]c(=O)c32)cc1 returned N370S GC mod 0.2% and GAA glycogen -3.4%.
`CCOC(=O)CNc1c(-c2ccccc2)nc2ccc(Cl)cn12` gave GAA inh -2.2%, GAA spleen mod 0.0%, GLA inh pH 4.5 7.2, N370S GC mod 6.6%, GAA glycogen 4.47µM* and aGal spleen mod 17.8%.
O=C(O)c1ccccc1C(=O)NNc1ccc(Cl)cc1 was read as GAA inh 3.2%, GAA spleen mod -8.4%, GLA inh pH 4.5 9.6, N370S GC mod -7.7%, GAA glycogen 11.2µM* and aGal spleen mod -6.3%.
Screening Cc1cc(Nc2ccc(Cl)cc2)nc(NCc2ccccc2)n1 returned GAA inh -0.6%, GAA spleen mod -9.6%, GLA inh pH 4.5 -0.1, N370S GC mod 22.4µM*, GAA glycogen 5.9% and aGal spleen mod -0.1%.
`Cc1ccc(OCCCN2C(=O)C(=O)c3cc(C)ccc32)cc1` gave GAA inh -1.9%, GAA spleen mod -1.8%, GLA inh pH 4.5 1.9, N370S GC mod 4.7%, GAA glycogen -13.3% and aGal spleen mod 2.5%.
COc1ccc(Br)cc1CNC(=O)Nc1cccs1 was read as GAA inh -7.7%, GAA spleen mod -18.2%, GLA inh pH 4.5 0.8, N370S GC mod -19.0%, GAA glycogen inconclusive and aGal spleen mod 1.9%.
For O=C(Nc1ccc2c(c1)OCCO2)c1ccc(Br)o1 the results were GAA inh -12.0%, GAA spleen mod -0.1%, GLA inh pH 4.5 -22.1, N370S GC mod 2.0%, GAA glycogen 4.0% and aGal spleen mod 0.9%.
Screening Cc1cccc(C)c1N1C(=O)CC(N(O)c2ccccc2)C1=O (configuration not stated) returned GAA inh -5.9%, GAA spleen mod -7.3%, GLA inh pH 4.5 -17.8, N370S GC mod 12.2%, GAA glycogen 31.6µM* and aGal spleen mod 0.2%.
Screening CC1(C)CC(O)C(C)(C)N1O (configuration not stated) returned GAA inh -8.2%, GAA spleen mod -10.4%, GLA inh pH 4.5 -11.9, N370S GC mod 7.3%, GAA glycogen 15.7µM* and aGal spleen mod -16.1%.
Screening COc1ccc(-c2cc(=O)c3c(O)c(OC)c(OC)c(OC)c3o2)cc1OC returned GAA spleen mod 0.7%, GLA inh pH 4.5 3.0, N370S GC mod 0.4% and aGal spleen mod 2.0%.
`COc1ccc(-c2nc3cnccn3c2Nc2ccc(C)cc2)cc1` gave GAA inh 2.0%, GAA spleen mod -21.7%, GLA inh pH 4.5 -7.8, N370S GC mod inconclusive, GAA glycogen 7.08µM* and aGal spleen mod 5.0%.
Screening Cc1cc(C)cc(N(CC(=O)NC2CCCCCC2)S(=O)(=O)c2c(C)[nH]c(=O)[nH]c2=O)c1 returned GAA spleen mod 5.0%, GLA inh pH 4.5 -3.4, N370S GC mod 0.708µM*, GAA glycogen 3.6% and aGal spleen mod 7.3%.
